Measurements as given in PubChem BioAssay (NCI).
Compounds without any hit were thinned out: in the full panel of roughly 83,000, 20% have a hit.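 Each cell line was grown in a 96-well plate and treated with one concentration of compound for 48 hours. Values below 10 were considered active.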 The source made the active and inactive calls.

Test system: HCC-2998 colon
Experiment: NCI-60 one-dose screen, 48 h (100 = growth as untreated, 0 = no growth, -100 = all killed)
Conditions: 10 µM unless noted
Description: Growth inhibition of the HCC-2998 human tumor cell line is measured as a screen for anti-cancer activity. Cells are grown in 96 well plates and exposed to the test compound for 48 hours. Compounds are tested at a single concentration, which is 10^-5 M for most compounds. The reported endpoint is percent growth (GI% or GIPRCNT), where numbers from 0 - 100% represent growth inhibition, and numbers from -100% - 0 represent cell death. For example, a value of 40 represents 60% growth inhibition. A value of 0 means no net growth occurred over the course of the experiment. A value of -40 indicates 40% of cells at the beginning of the experiment died by the end of the experiment. A value of -100 means all cells are dead at the end of the experiment.
NCI-60 Human Tumor Cell Lines Screen was performed using the standard one-dose NCI protocol, which is described in more detail at https://dtp.cancer.gov/discovery_development/nci-60/default.htm.
Compounds with GIPRCNT values below 10 were considered active. Activity score was based on GIPRCNT using the following formula: […]
Score is 0 for GIPRCNT values of 100 or above, 50 for GIPRCNT values of 0, and 100 for GIPRCNT values of -100.

Structure (SMILES) | growth
O=C(Nc1ccc(Nc2cc(Nc3ccccc3)ncn2)cc1)Nc1cc(C(F)(F)F)ccc1F | 93.7% (inactive)
O=C(/C=C/c1ccc(Cl)cc1)c1ccc(O)c(CN2CCN(c3cc4c(cc3F)c(=O)c(C(=O)O)cn4C3CC3)CC2)c1 | 59.4% (inactive)
O=C1CCc2c(sc3[nH]c(=S)n(Cc4ccccc4)c(=O)c23)C1 | 23.9% (inactive)
O=S(=O)(Nc1ccc(Cl)cc1Cl)c1ccc(-c2cnc(C3CC3)o2)cc1 | 39.3% (inactive)
CCCCN(CC)CCCCCCCCCCN1CCCc2cc(OC)ccc21 | -26% (active)
CCN(CC)CCCC(C)NCCCNc1cccc2cccnc12 (stereo not given) | 82.5% (inactive)
Cn1c(=O)c2[nH]c(C(O)C(O)C(O)C(O)CO)nc2n(C)c1=O (stereo not given) | 103% (inactive)
CCN(CC)CC(O)CNc1c2ccc([N+](=O)[O-])cc2nc2cc(OC)c(OC)cc12 (stereo not given) | -68.2% (active)
COc1ccc(-c2csc(NC(=O)CN3CCN(c4cc5c(cc4F)c(=O)c(C(=O)O)cn5C4CC4)CC3)n2)cc1 | 36.4% (inactive)
Nc1nc(SCc2ccccc2)c2ncn(C3CCCC3)c2n1 | 107% (inactive)
Cc1ccc(Nc2c(C(N)=O)cnc3ccc(-c4csc(N)n4)cc23)cc1 | 100% (inactive)
COc1cnc2c(c1)C(=O)c1c-2n(CCCN2CCN(C)CC2)c(=O)c2cc([N+](=O)[O-])ccc12 | 95.1% (inactive)
O=C(CCCCN1CCOCC1)Nc1ccc(Cn2nnc3c2C(=O)c2nnn(Cc4ccc(NC(=O)CCCCN5CCOCC5)cc4)c2C3=O)cc1 | -62.3% (active)
O=C(Nc1cccc2[nH]c(C(F)(F)F)nc12)c1ccc(Br)cc1F | 48.3% (inactive)
Cc1cc(=O)oc2cc(Oc3nc(-c4cccs4)cn4c(-c5cccs5)cnc34)ccc12 | 78.1% (inactive)
Nc1c(C(=O)Nc2ccccc2Cl)sc2nc3c(cc12)CCCCCC3 | 33% (inactive)
CC(=O)CC(C)(C)c1ccc(Cl)cc1 | 98.7% (inactive)
COc1ccc(/C=C/C(=O)c2ccc(NC(=O)c3cc4cc5ccccc5nc4s3)cc2)cc1OC | 104% (inactive)
COc1ccc(CNc2nccnn2)cc1 | 98.7% (inactive)
Cc1cc2cc3cc(C)c(N(C)C)cc3nc2cc1N(C)C | 23.7% (inactive)

Structure (SMILES) | growth
CN(C)c1ccc(/C=C\C2=[N+](C)c3ccccc3C2(C)C)cc1 | 23.4% (inactive)
O=C(O)c1cccc2c1-c1ccccc1C2=O | 99% (inactive)
CN1/C(=C\C=C\C2=[N+](C)c3ccccc3C2(C)C)C(C)(C)c2ccccc21 | -60.8% (active)
CCN(CC)Cc1cc(Nc2c3ccc(Cl)cc3nc3c(C)cccc23)ccc1O | -95% (active)
C=C1CC[C@@H]2[C@](C)(COC(C)=O)[C@H](OC(C)=O)CC[C@@]2(C)[C@@H]1CC(Nc1ccc(S(=O)(=O)Nc2nc(C)cc(C)n2)cc1)C1=CCOC1=O (stereo not given in full) | 100% (inactive)
CCCCCCCCCCCCNC(=O)[C@H]1CSC(c2ccc(OC)c(F)c2)N1 (stereo not given in full) | -83.6% (active)
Oc1ccc(Nc2nccc(-c3ccc4ccccc4c3)n2)cc1 | 60.4% (inactive)
CCN(CC)CCCC(C)N/C(=C1\C(=O)NC(=O)\C1=C(/NC(C)CCCN(CC)CC)c1cccc(OC)c1)c1cccc(OC)c1 (stereo not given) | -89.2% (active)
N=c1c2ccccc2nc2n1CCCCC2 | 106% (inactive)
COc1cc(-c2cc(-c3nc4ccc(Cl)cc4[nH]3)[nH]n2)cc(OC)c1OC | 89% (inactive)
COc1ccc(/C=C2\N=C3SC=C(N)N3C2=O)cc1 | 40.9% (inactive)
Cc1cc(Nc2nc(-c3cccnc3)nc3ccccc23)n[nH]1 | 69.7% (inactive)
COc1ccc(-c2cc(=O)[nH]c3c(OC)c4ccccc4c(OC)c23)cc1 | 0.772% (active)
Cn1c2ccccc2c2c3c(c4c5ccccc5[nH]c4c21)C(=O)N(N)C3=O | 74.4% (inactive)
CC1CN(C(C)C)C(=S)N(c2ccccc2)C1=O (stereo not given) | 101% (inactive)
C=C1CCC2C3(C)COC(c4ccc(SC)cc4)OC3CCC2(C)C1C/C=C1/C(=O)OCC1O (stereo not given) | 90.5% (inactive)
COc1ccc(-c2cn3c(-c4ccc(OC)cc4)cnc3c(Oc3ccc4c(C)cc(=O)oc4c3)n2)cc1 | 77.1% (inactive)
CCc1ccccc1NC(=O)c1sc2nc3c(cc2c1N)C(=O)CCC3 | 24% (inactive)
C[C@H](CCC(=O)O)[C@H]1CC[C@H]2[C@@H]3CC[C@@H]4/C(=C\c5ccco5)C(=O)/C(=C\c5ccco5)C[C@]4(C)[C@H]3CC[C@]12C | 92.8% (inactive)
CCOC(=O)c1c2ncccc2n2c(=O)n(-c3ccc(Cl)cc3)nnc12 | 90.3% (inactive)
